Compound activity deposited in PubChem BioAssay by National Center for Advancing Translational Sciences (NCATS).
Glioma ERSR ind: inducers of ER stress response in human glioma cells; Potency, µM, most hits filed as activators; AID 602332; hit rate 0.02% among 420,000; U87-MG GRP78 promoter luciferase reporter, 16 h; also: series mostly up to about 76 µM; nearly all actives have a fitted effect of over 35% in size
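ERSR induction read as luciferase luminescence (Bright-Glo, 10 min at room temperature) in stably transfected human U87-MG glioma cells exposed to compounds for 16 h, using GRP78 as sensor.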
PINK1 expr mod: modulators of PINK1 expression. PINK1 immunofluorescence, high-content cytometry, 24 h. Potency, µM (titrated, usually from 76.6 µM), hits mostly activators. hit rate 0.2% among 410,000. AID 624263; active = well fitted activation curve with a large enough effect; inconclusive = small, poorly fitted or top-dose-only effect; cell line not stated here; also: nearly all actives have a fitted effect of over 65% in size
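Compound titrations (5 concentrations, 24 h) on a stable cell line; DMSO and CCCP controls. Endpoint: fixed-cell PINK1 immunofluorescence with mitochondrial, cell and nuclear markers, scanned by microplate cytometer.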
Vif-A3F inh: Vif-A3F binding inhibition; hit rate 0.2% among 390,000; AID 602313; Potency, µM (series often up to 46.1 µM); HeLa A3F-eYFP + Vif (tagged APOBEC3F with the HIV-1 protein that degrades it), YFP fluorescence increase; also: nearly all actives have a fitted effect of over 65% in size
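Fluorescence increase (Ex 488/Em 500-530) after overnight compound treatment at 37 deg C flags inhibition of Vif-driven A3F-eYFP loss in stable HeLa A3F-eYFP/Vif cells seeded overnight beforehand.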
Vif-A3G inh: Vif-A3G binding inhibition; hit rate 0.076% among 410,000; Potency, µM (top dose mostly 46.1 µM), most hits filed as inhibitors; HeLa A3G-eYFP + Vif (tagged APOBEC3G with the HIV-1 protein that degrades it), YFP fluorescence, overnight; also: nearly all actives have a fitted effect of over 60% in size
Target sequence (Q9HC16 whole entry, looked up): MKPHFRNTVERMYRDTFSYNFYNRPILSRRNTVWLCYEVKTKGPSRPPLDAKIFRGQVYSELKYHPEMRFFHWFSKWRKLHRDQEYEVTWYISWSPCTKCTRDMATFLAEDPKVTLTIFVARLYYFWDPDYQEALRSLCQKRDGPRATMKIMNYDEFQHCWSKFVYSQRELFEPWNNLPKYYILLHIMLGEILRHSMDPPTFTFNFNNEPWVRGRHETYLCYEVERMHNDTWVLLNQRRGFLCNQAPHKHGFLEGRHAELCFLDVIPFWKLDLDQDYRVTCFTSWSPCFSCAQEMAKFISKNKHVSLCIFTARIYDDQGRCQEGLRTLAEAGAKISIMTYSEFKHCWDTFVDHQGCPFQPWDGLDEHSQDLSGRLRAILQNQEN
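Read-out is eYFP fluorescence (Ex 488/Em 500-530) from Vif-expressing HeLa A3G-eYFP cells; more signal means A3G escaped Vif-mediated degradation. Cells plated overnight, compound pinned in, incubated overnight at 37 deg C.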
FUS yeast rescue: rescues growth of FUS-expressing yeast. Potency, µM (top dose mostly 76.6 µM), hits mostly activators. hit rate 0.24% among 390,000. S. cerevisiae FUS-expressing, growth rescue, OD600, 24 h; also: nearly all actives have a fitted effect of over 55% in size
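FUS-expressing yeast, raffinose-pregrown, induced in 2% galactose minimal medium at OD 0.005; compounds in a dilution series, 24hr at 30C. Growth restoration read as absorbance at 600 nm. CP55940 positive control, DMSO negative.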
Abeta yeast res: A-beta toxicity reversal in yeast; yeast expressing A-beta42, growth rescue, OD600, 48 h; response scale: 0% DMSO, 100% iron-clioquinol control; Potency, µM (highest dose often 46.1 µM), hits mostly activators; hit rate 0.063% among 410,000; AID 1347071; also: nearly all actives have a fitted effect of over 55% in size
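Growth rescue measured by 600 nm absorbance after 48 h yeast culture at 30 C with compound. Values normalized between DMSO and an equimolar ferric chloride plus clioquinol control.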
Of the large screens only hits and unclear results are named; the others gave an inactive call. Only some compounds are listed: those with a hit (about 0.69% of all), similar ones and a draw of the others. Unless noted, calls follow the shape of the dose curve; as a rule, active = well fitted curve in the direction sought with a large enough effect; inconclusive = small, poorly fitted or top-dose-only effect, or another doubt; inactive = no such curve, though single readings can be large; an effect the other way counts as inactive or inconclusive.

CC(OC(=O)c1cc2sccc2n1C)C(=O)NCC1CCCO1 (stereo not given)	PINK1 expr mod 10µM
COC(=O)c1sc(-c2ccc(C(C)(C)C)cc2)cc1NC(=O)c1ccccc1C(=O)O	none
Cc1ccc2nccc(/C=C/c3ccc(N(C)C)cc3)c2c1	Vif-A3G inh 3.55µM (no result: PINK1 expr mod, Vif-A3F inh, FUS yeast rescue, Abeta yeast res)
CCn1c(-c2cc(-c3ccc(C)cc3)nc3ccccc23)n[nH]c1=S	Abeta yeast res inconclusive
Cc1cc(C)c2c(N)c(C(=O)N/N=C/c3cccs3)sc2n1	PINK1 expr mod 25µM, Vif-A3F inh inconclusive, Vif-A3G inh inconclusive
CN(C)C(=O)[C@@H]1C[C@@H](Sc2nc3ccccc3[nH]2)CN1Cc1ccnc2ccccc12	none (no result: Vif-A3F inh, Vif-A3G inh, FUS yeast rescue, Abeta yeast res)
CC(=O)c1ccc(F)c(-c2cc(C)cc3c2OC(CNC(=O)c2csc(C)n2)C3)c1 (stereo not given)	none (no result: Vif-A3F inh, Vif-A3G inh, FUS yeast rescue, Abeta yeast res)
c1ccc(-c2cn(-c3ccccc3)c3[n+]2CCS3)cc1	none
Cc1cc2ccccn2c1C(=O)c1ccc([N+](=O)[O-])o1	PINK1 expr mod inconclusive, Vif-A3F inh 11.2µM, Vif-A3G inh inconclusive
CN(C)c1ccc(/C=C/c2cncc3ccccc23)cc1	none (no result: Vif-A3F inh, FUS yeast rescue, Abeta yeast res)
O=C(NCc1ccncc1)c1cnn(-c2nccc(-c3cccs3)n2)c1C1CC1	none (no result: Vif-A3F inh, Vif-A3G inh, FUS yeast rescue, Abeta yeast res)
COC(=O)c1sc(-c2ccc(C(C)(C)C)cc2)cc1NC(=O)CSCC(=O)O	FUS yeast rescue 28.2µM
CCCCCCCCN1C(=O)[C@@H](CC(=O)N2CCSCC2)C[C@@]2(C(=O)OC)C1=C[C@H](C(C)C)O[C@@H]2C1CC1	FUS yeast rescue 4.5µM (no result: Glioma ERSR ind, PINK1 expr mod, Vif-A3F inh, Vif-A3G inh, Abeta yeast res)
O=C(Oc1c(-c2ccccc2)c(=O)n2c3c(cccc13)CC2)c1cccc([N+](=O)[O-])c1	Abeta yeast res 14.1µM
CC(C)OC(=O)CC(=O)c1sc2nc3c(cc2c1N)CN(C)CC3	FUS yeast rescue 13µM
Cc1ncc2c(c1CNS(=O)(=O)N(C)C)CCN(C(=O)c1ccc(-c3ccc(F)cc3)cc1)C2	none (no result: Vif-A3F inh, Vif-A3G inh, FUS yeast rescue, Abeta yeast res)
COC(=O)c1c(OCc2cccnc2)cc(=O)n2c1CCN(Cc1cc3c(cc1Cl)OCO3)CC2	none (no result: Vif-A3F inh, Vif-A3G inh, FUS yeast rescue, Abeta yeast res)
CN1CCc2nc3sc(C(=O)Nc4c(F)cccc4F)c(N)c3cc2C1	none
C(=Cc1cnnc2ccccc12)c1ccccc1	none
COc1cc2nc(N3CCCC(O)C3)c(CNCc3ccccc3C(F)(F)F)cc2c(OC)c1OC (stereo not given)	none (no result: Vif-A3F inh, Vif-A3G inh, FUS yeast rescue, Abeta yeast res)
COc1cc(CN2CCCC(n3cc(C(=O)N4CCCCC4)nn3)C2)cc(OC)c1OC (stereo not given)	none (no result: Vif-A3F inh, Vif-A3G inh, FUS yeast rescue, Abeta yeast res)
CCc1c(C)sc(NC(=O)CC#N)c1C#N	FUS yeast rescue 10µM
O=C(c1ccc2c(=O)n(Cc3ccc4c(c3)OCO4)c(=S)[nH]c2c1)N1CCCCC1	PINK1 expr mod 14.1µM
CCOc1cccc(C(=O)Nc2ccc(N3CCCC3)cc2)c1	none
Cc1ccc(-c2cc(-c3nnc(SCC(=O)Nc4ccccc4-c4ccccc4)n3N)[nH]n2)cc1	FUS yeast rescue 18µM (no result: Glioma ERSR ind, PINK1 expr mod, Vif-A3F inh, Vif-A3G inh, Abeta yeast res)
Cc1ccc(C)c2[nH]c(=O)c(CN(CCN3CCCC3)C(=O)Nc3cccc(Cl)c3)cc12	FUS yeast rescue 35.5µM, Abeta yeast res inconclusive
COc1ccc(C(=O)c2sc3nc(C)cc(-c4cccs4)c3c2N)cc1OC	Vif-A3F inh inconclusive, Vif-A3G inh inconclusive
CC(C)(C)c1ccc(-c2cn(-c3ccc(Br)cc3)c3[n+]2CCCS3)cc1	PINK1 expr mod 35µM
CN(C)c1ccc(/C=C/c2c[n+](C)cc3ccccc23)cc1	PINK1 expr mod 44.7µM (no result: Vif-A3F inh, FUS yeast rescue, Abeta yeast res)
Cn1c(-c2ccncc2)nc2cc(C(=O)N3CCCC3c3nccs3)cc(NC(=O)C3CCC3)c21 (stereo not given)	none (no result: Vif-A3F inh, Vif-A3G inh, FUS yeast rescue, Abeta yeast res)
